From PubChem BioAssay (NCI)
Compounds without any hit were thinned out: in the full panel of roughly 79,000, 15% have a hit. Rule as the data show it: active = growth inhibition above about 70%; inactive = the rest. Where a SMILES comes first, the peptide text is derived from it.

What was measured:
[1] = NCI Yeast Anticancer Drug Screen. Data for the rad50 strain (AID 155);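 also: 0% = growth of vehicle-only cultures of the same strain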; details: S. cerevisiae rad50 strain growth inhibition; at 50.0 µM; hits give high values
Summary of the method: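 Yeast carrying a defined DNA repair defect were exposed to test compounds, and growth was compared with vehicle-treated controls to give percent inhibition.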

[2] = NCI Yeast Anticancer Drug Screen. Data for the mec2-1 strain (AID 157); details: S. cerevisiae mec2-1 strain, at 50.0 µM, hits give high values
Summary of the method: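 Compounds were applied to mec2-1 yeast cells. Their growth was then compared with that of vehicle-treated cultures to give growth inhibition.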

[3] = NCI Yeast Anticancer Drug Screen. Data for the sgs1 mgt1 strain (AID 161);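 also: 0% = growth of cultures given vehicle only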; details: S. cerevisiae sgs1 mgt1 strain, at 50.0 µM, hits give high values
Summary of the method: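 This yeast growth screen uses a strain with defined DNA-repair lesions; compound-treated growth is compared with vehicle-treated growth.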

[4] = NCI Yeast Anticancer Drug Screen. Data for the cln2 rad14 strain (AID 165);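 also: 0% = growth equal to vehicle treated cultures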; details: S. cerevisiae cln2 rad14 strain, at 50.0 µM, hits give high values
Summary of the method: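 Strain: cln2 rad14 yeast, altered in cell cycle control and DNA damage repair. Read-out: growth inhibition vs vehicle.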

[5] = NCI Yeast Anticancer Drug Screen. Data for the bub3 strain (AID 167); details: S. cerevisiae bub3 mutant strain, at 50.0 µM, hits give high values
Summary of the method: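 Compounds were applied to a genetically altered yeast strain carrying a cell-cycle control defect. Growth inhibition was scored against vehicle-treated controls.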

[6] = NCI Yeast Anticancer Drug Screen. Data for the mlh1 rad18 strain (AID 175); details: S. cerevisiae mlh1 rad18 strain growth inhibition; at 50.0 µM; hits give high values
Summary of the method: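 A repair-deficient yeast strain is exposed to test compound, and growth is scored relative to vehicle-treated controls.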

Measured: growth inhibition

COc1ccc(NC(=S)N=Nc2c(O)[nH]c3ccccc23)cc1
inactive: [1] -43.2% | [2] -50% | [3] -33.9% | [4] -13.8% | [5] -41.4% | [6] -30.6%

CO/C(=N\N=C\c1cccc(Cl)c1)c1ccncc1
inactive: [1] 6.35% | [2] -9.6% | [3] -13.8% | [4] -24.4% | [5] -18.1% | [6] -11.1%

C[N+]1(C)CCCC(CO)(c2ccccc2)CC1 (stereo unspecified)
inactive: [1] 10.2% | [2] 13% | [3] 3.3% | [4] -15.5% | [5] 14.9% | [6] 7.7%

CCN(CC)C(=O)Oc1cc(C)c([N+](C)(C)C)cc1C(C)C
inactive: [1] 10.1% | [2] 6.7% | [3] 13.2% | [4] 17.8% | [5] 24.6% | [6] -27.7%

O=c1c2c(oc3c(Cl)cc(Cl)cc13)CCCC2
inactive: [1] 13.3% | [2] -19.6% | [3] -1.8% | [4] 7.6% | [5] 5.8% | [6] 4.05%

CCOC(=O)CCC(=O)Oc1cccc2c1C(=O)c1c(OC(=O)CCC(=O)OCC)cccc1C2=O
inactive: [1] 40.5% | [2] 37% | [3] 9.8% | [4] 17.2% | [5] 6.45% | [6] 47.7%

Cc1cc(N2CCCCC2)nc2ccccc12
inactive: [1] 4.95% | [2] -4.4% | [3] -18.6% | [4] -3.9% | [5] -1.85% | [6] 9.25%

O=C(/C=C/c1ccc(Cl)cc1)c1cc(Cl)ccc1O
inactive: [1] -14.4% | [2] -25.3% | [3] -13.8% | [4] -27.8% | [5] 16.2% | [6] -10.2%

CCN(CC)C(C)(C)C(=O)/C=C/c1ccc(OC)cc1
inactive: [1] -11.6% | [2] -15.2% | [3] -33.3% | [4] 12.7% | [5] 9.65% | [6] -18.4%

COC(=O)C1c2ccc(C)cc2-c2cc(C)ccc21
inactive: [1] 16.5% | [2] -36.9% | [3] 8.55% | [4] 17.4% | [5] 26.4% | [6] 32.6%

CC(=O)OC1CCCN(C)C1 (stereo unspecified)
inactive: [1] -3.2% | [2] 5.5% | [3] 4.6% | [4] -7.9% | [5] 8.75% | [6] -7.8%

Cc1ccc(/C(O)=C/c2nc3c(nc2NC24CC5CC(CC(C5)C2)C4)c(=O)oc2ccccc23)cc1
inactive: [1] 5.65% | [2] -0.65% | [3] -6.7% | [4] -3.7% | [5] 6.1% | [6] 1.85%

c1ccc(CCn2c(-c3ccccn3)nc3ccccc32)nc1
inactive: [1] 13.2% | [2] -4.25% | [3] 18.1% | [4] -24.5% | [5] 15.5% | [6] 7.95%

Cc1nc2ccc(Cl)cc2c(-n2ccnc2)c1CCn1ccnc1
inactive: [1] -11.6% | [2] -4.6% | [3] -3.55% | [4] -0.5% | [5] 9.25% | [6] -3.7%

CC(=Nc1ccccc1)NO
inactive: [1] 1.9% | [2] 14% | [3] 3.7% | [4] 3.5% | [5] -8.1% | [6] 2.1%

O=C(O)C1=CC(c2ccccc2O)=NCCN1
inactive: [1] -20.8% | [2] -0.75% | [3] 0.7% | [4] -34.6% | [5] -4.1% | [6] 3.6%

CCCCCCCCCCCCCCCCSc1ccc(Br)cc1
inactive: [1] 45% | [2] 7% | [3] 23.9% | [4] 1.8% | [5] 2.2% | [6] 21%

O=C(OCC(COC(=O)c1ccccc1)OC(=O)c1ccccc1)c1ccccc1
inactive: [1] -7.15% | [2] 2.15% | [3] 8.8% | [4] -24.6% | [5] 38.8% | [6] 0.65%

COC(=O)c1ccccc1N=CCC(C)CCCC(C)(C)O (stereo unspecified)
inactive: [1] -10.4% | [2] 4.4% | [3] 26.4% | [4] -8.4% | [5] 0.1% | [6] -5.05%

CCCCCOC(=O)CC(CC(=O)OCCCCC)C(=O)OCCCCC
inactive: [1] 14.3% | [2] 5.15% | [3] 14% | [4] -3.8% | [5] -28.6% | [6] 1.75%

O=CC(O)C(O)C(O)C(O)C(=O)O.O=CC(O)C(O)C(O)C(O)C(=O)O.[NH-]C1CCCCC1[NH-].[Pt+2] (stereo unspecified)
inactive: [1] -7.65% | [2] -9.8% | [3] 8.2% | [4] 4.25% | [5] 6.35% | [6] -41%

O=C(O)CSc1nc2ccc(N3C(=O)C4C5C=CC(C5)C4C3=O)cc2s1 (stereo unspecified)
inactive: [1] 29.4% | [2] -2.65% | [3] -2.5% | [4] 11.3% | [5] -2.5% | [6] 6.15%

COC(=O)C(C(=O)C(=O)Nc1ccc(C(F)(F)F)cc1[N+](=O)[O-])c1csc(-n2nc(-c3ccccc3)cc2-c2ccccc2)n1 (stereo unspecified)
inactive: [1] 19.9% | [2] 18.6% | [3] 42.5% | [4] -13.2% | [5] 23.4% | [6] 1.6%

Cc1cc(C)c2ccccc2n1
inactive: [1] -6.45% | [2] -30.4% | [3] -8.2% | [4] -3.4% | [5] -5.1% | [6] 18.1%

ClC(Cl)(Cl)CC(Br)c1ccccc1 (stereo unspecified)
inactive: [1] -1.55% | [2] -8.8% | [3] 7.55% | [4] -22.9% | [5] -6.9% | [6] 2.25%

N#CC(c1ccccc1)N(CCc1ccccc1)C(=O)Oc1ccccc1 (stereo unspecified)
inactive: [1] -14.6% | [2] -19.6% | [3] -8.3% | [4] -18.2% | [5] -40.3% | [6] -30.9%

CC(=O)Oc1ccc2c(c1)C(=O)CCCCCC(=O)O2
inactive: [1] 19.2% | [2] 4.2% | [3] 6.85% | [4] -0.25% | [5] -2.4% | [6] -10.8%

CCO/C=N\c1c(C#N)c(CC#N)nn1C
inactive: [1] -3.55% | [2] -12% | [3] -8.65% | [4] -27.9% | [5] -1.75% | [6] -13.4%

Cc1ccccc1N1CCN(CC(O)Cc2ccccc2)CC1 (stereo unspecified)
inactive: [1] 19.6% | [2] 10% | [3] 12.1% | [4] -6.85% | [5] 15.1% | [6] 21.1%

CC(=O)Nc1cc(Cl)cc2c1[nH]c(=O)c1ccccc12
inactive: [1] 9.75% | [2] 5.35% | [3] -2% | [4] -7% | [5] 9.25% | [6] 1.05%

CC(C)Oc1ccc(C(=O)OCCC(C)N2CCCC2)cc1 (stereo unspecified)
inactive: [1] 40.9% | [2] 36.7% | [3] 53.2% | [4] 31.5% | [5] 46.4% | [6] 27.9%

NC(=S)n1nc(-c2ccccc2)c(N=Nc2ccccc2[N+](=O)[O-])c1-c1ccccc1
inactive: [1] 13.2% | [2] 2.5% | [3] -3.15% | [4] -35.6% | [5] 3.6% | [6] 9.45%

CC(C)=CCNc1ncnc2c1ncn2CCC#N
inactive: [1] -24.1% | [2] -6.55% | [3] -16.9% | [4] 5.1% | [5] -35.8% | [6] -21.4%

CC1CCC2OC23C(=O)C2OC2C(C(C)(C)O)C13C (stereo unspecified)
inactive: [1] -3.25% | [2] -2.35% | [3] -10.7% | [4] 2.5% | [5] 5.65% | [6] 12.8%

CCc1cccc(CC)c1NC(=O)Nc1cc(Cl)ccc1C
inactive: [1] 1.8% | [2] 6.45% | [3] 5.4% | [4] -8.45% | [5] 30.1% | [6] 7.9%

O=C(O)/C=C\c1cc2c(cc1[N+](=O)[O-])OCO2
inactive: [1] 0.4% | [2] -5.3% | [3] -4.2% | [4] -12.2% | [5] 14.6% | [6] -2.5%

O=C(O)[C@H](CSSC[C@@H](C(=O)O)N1C(=O)c2ccccc2C1=O)N1C(=O)c2ccccc2C1=O
inactive: [1] 20.3% | [2] -6.4% | [3] -4.85% | [4] 31.4% | [5] 2.8% | [6] -4.4%

CC(=O)OCCOCNC(=S)N/N=C/c1ccc([N+](=O)[O-])s1
inactive: [1] 35.4% | [2] -5.2% | [3] 23.9% | [4] 32.5% | [5] 2.7% | [6] 12.6%

CCn1c2ccccc2c2cc(/C=N/N=C/c3ccc4c(c3)c3ccccc3n4CC)ccc21
inactive: [1] -17.8% | [2] 5.15% | [3] -11.6% | [4] -13.7% | [5] -1.8% | [6] -18.9%

CC(C)CC(NC(=O)C(Cc1ccccc1)NC(=O)CNC(=O)CN)C(=O)O (stereo unspecified) (H-GGFL-OH; configuration not given here)
inactive: [1] -1.55% | [2] -4.05% | [3] -11.4% | [4] -5.05% | [5] -1.9% | [6] -12.4%

CC(Cl)(CO)CCl (stereo unspecified)
inactive: [1] 5.45% | [2] 9.5% | [3] -2.65% | [4] 4.05% | [5] -6.4% | [6] 2.05%
